Assay results: ChEMBL document CHEMBL3988442, “University of Dundee, Small-Polar-MMV Screening Library” (2021)
Hit rate of the full screen: of about 53,000 compounds, about 900 (1.7%) showed an effect of 50% or more. This is one part of a sample in which strong results are shown more often than they occur.

Test system: Mycobacterium tuberculosis
Test: Cornell - Phenotypic assay to identify agents that inhibit growth of Mycobacterium tuberculosis
Type: functional
Set-up: scale not given: direction of the effect not stated beside the values
Settings: 10 mM as filed; unlikely as a test dose

| SMILES | Percent Effect |
| --- | --- |
| COc1cccc(CCC2CCCN(C(=O)c3ccccn3)C2)c1 (stereo not drawn) | 5.867% |
| Cc1cc(N2CCC(Cc3ccncc3)C2)ncn1 (stereo not drawn) | -20.77% |
| O=C(c1cnccn1)N1CC(S(=O)(=O)c2ccc(Cl)cc2)C1 | 17.17% |
| CCc1cccc(NC(=O)CNc2ccccc2OCCC(=O)OC)c1 | 45.3% |
| CS(=O)(=O)NCCCNC(=O)c1cnc(-c2ccsc2)s1 | -10.19% |
| CC(C)c1nc(N2CCC(N3CCCC(O)C3)CC2)c2cnn(C)c2n1 (stereo not drawn) | 28.63% |
| O=C(NCc1ccccc1CN1CCOCC1)c1ccc(Br)cc1F | 8.243% |
| CCOCC(=O)Nc1ncn(Cc2cccc(Br)c2)n1 | -12.98% |
| O=C(O)C(F)(F)F.O=C(O)C(F)(F)F.O=C(c1ccc(F)cc1)N1CCN2C[C@H](OCc3cccnc3)C[C@H]2C1 | 19.5% |
| Cc1nn2c(N3CCC(O)CC3)cc(-c3ccccc3)nc2c1C | 72.96% |
| Cc1nn(C)cc1NC(=O)CC1CCN(CCc2ccccc2)CC1 | 6.464% |
| CCc1nc(CNC2CCN(c3ccc(OC)cc3)CC2)cs1 | 27.61% |
| Cc1ccccc1CN1C[C@@H](C(=O)N2CCCCO2)C[C@H]2OCC[C@H]21.O=C(O)C(F)(F)F | 19.61% |
| CC(C)c1cc(C(=O)NCC2CCCN(c3ncccn3)C2)n(C)n1 (stereo not drawn) | 10.83% |
| CCNc1ncc(C(=O)NCc2ccc3nsnc3c2)cn1 | 105.6% |
| CC(C)c1nnc2sc(CC3CN(Cc4ccccc4)CCO3)nn12 (stereo not drawn) | -19.21% |
| CCc1nc(CN(C)C(=O)c2cc(CN(CC)CC)c(CC)o2)no1 | 11.36% |
| Cc1ccc(CN(CCCn2ccnc2)Cc2cccs2)s1.O=C(O)CC(O)(CC(=O)O)C(=O)O | 40.45% |
| CC(=O)N1CCC(c2nccnc2CNC(=O)c2cc[nH]n2)CC1 | -11.98% |
| Cc1ccc(CNS(=O)(=O)CCCC#N)cc1F | 6.478% |
| CCC(C)Oc1ccc(CNCCNC(C)=O)cc1OC (stereo not drawn) | -42.04% |
| Cc1ccc(N(C)C2CCCN(C(=O)Nc3ccc(F)cc3F)C2)cc1 (stereo not drawn) | 17.1% |
| CC(C)N1CCC2(CCN(C(=O)c3cccnc3)CC2)C1.O=C(O)C(F)(F)F.O=C(O)C(F)(F)F | -3.69% |
| O=C(Nc1ccccn1)c1csc(NC2CCCC2)n1 | 105.8% |
| COCCn1ccc2c(C(=O)Nc3nc4c(s3)CCC4)cccc21 | 15.95% |
| CNc1nc2c(s1)C(c1ccc(Cl)cc1Cl)CC(=O)N2 (stereo not drawn) | 15.33% |

| SMILES | Percent Effect |
| --- | --- |
| COC1CCN(S(=O)(=O)NCC2COc3ccccc3C2)CC1 (stereo not drawn) | 23.14% |
| CC(C)N1CC2(CCCN(c3ccnc4ccccc34)C2)CCC1=O (stereo not drawn) | 17.47% |
| O=S(=O)(c1ccc(-c2cnco2)cc1)N1CCCC2(CCNCC2)CC1 | -3.285% |
| O=C(N1CCCO1)[C@@]12CCO[C@@H]1CCN(Cc1ccccn1)C2.O=C(O)C(F)(F)F.O=C(O)C(F)(F)F | 16.34% |
| Cn1cc(-c2cc(C(F)F)n3nc(CCC(=O)O)nc3n2)cn1 | -6.676% |
| COc1ccnc(N2CCN(C(=O)N3CCOCC3)CC2)n1 | -8.776% |
| c1ccc(CNc2ccccc2N2CCCC2)nc1 | 18.15% |
| COC(=O)CNC(=O)C1CCN(S(C)(=O)=O)CC1 | -1.242% |
| CC(=O)NC1CCN(C(=O)Nc2cccc(C(F)(F)F)c2)CC1 | 20.69% |
| CCC(C)NC(=O)Nc1cccc(OC)c1 (stereo not drawn) | -23.11% |
| CC(c1nc(C(C)(C)C)no1)N1CCN(CC(=O)N2CCOCC2)CC1 (stereo not drawn) | 7.513% |
| Cc1nn(C)c(C)c1CCn1cncc1-c1ccc2c(c1)CC(C)N2C.Cl (stereo not drawn) | 64.61% |
| Cc1ccc(CN2CCC3(C2)C(=O)N(CC(C)C)c2ccccc23)s1 (stereo not drawn) | 50.09% |
| O=C(c1ncccn1)N1C[C@@H]2CC[C@H](Oc3cccc(F)c3)[C@@H]2C1 | 15.44% |
| CCOc1ccc(NC(=O)NCc2csc(NC)n2)cc1C | 21.98% |
| Cc1c(Cl)cccc1S(=O)(=O)N1CCC2(CC1)OCCS2 | 53.55% |
| O[C@@H]1C[C@H]2CN(Cc3ccccc3Cl)[C@H](Cc3ccccc3)CN2C1 | 13.61% |
| COc1ncc(CN2C[C@@H]3CC[C@@](O)(c4ccc(C)cn4)[C@@H]3C2)cn1.O=C(O)CC(O)(CC(=O)O)C(=O)O | -1.54% |
| Cc1ncsc1C(=O)N1CCC(c2ncncc2-c2ccnc(N)c2)C1 (stereo not drawn) | -0.8467% |
| CC1CCN(c2ccc(=O)n(CC(=O)NCCc3ccccc3)n2)CC1 | 45.57% |
| COc1ccc(CNCC2CCN(c3ccccc3OC)C2)cc1O (stereo not drawn) | 59.98% |
| CCc1ncc(CN[C@@H]2CCCN(C(C)=O)[C@H]2c2ccc(C)s2)cn1.Cl | 15.97% |
| Cc1nn(C)c(C)c1CNC1CCOc2ccccc21 (stereo not drawn) | 106.6% |
| Cc1cccc(NC2CCN(C(=O)Nc3cc(C)on3)CC2)n1 | -41.3% |
| Cc1ccccc1C(=O)N1CC[C@H](O)[C@@H](N2CCOCC2)CC1 | 45.8% |
| Cc1nn(CCO)c(C)c1CNC1CCCCc2ccccc21 (stereo not drawn) | 11.7% |

| SMILES | Percent Effect |
| --- | --- |
| Cc1cc(-c2cnc(NC3CCCCC3)nc2-c2ccco2)on1 | 97.15% |
| Cc1cccc(Nc2ccc(C3CCN(Cc4ncc[nH]4)CC3)nc2)n1 | 12.85% |
| Cc1ccccc1CC(=O)N1CCCn2cncc2C1 | -17.85% |
| O=C(NCCCN1CCCC1=O)c1nc(-c2ccc3[nH]ccc3c2)no1 | 3.66% |
| CC(C)(C)c1cc(NC(=O)NCCc2nnc3n2CCC3)c(C#N)s1 | 18.93% |
| O=C(Nc1ccccc1)c1ccc(NCc2nccs2)nn1 | 40.64% |
| CN(C)CCNCCC(c1ccccc1)C1CCOC(C)(C)C1.O=C(O)C(=O)O (stereo not drawn) | 21.42% |
| NC(=O)Nc1cccc(Oc2ccccn2)c1 | 3.298% |
| Cc1ccc(C2CN(Cc3cccc4[nH]ccc34)CCO2)nc1 (stereo not drawn) | -22.89% |
| O=C(CS(=O)(=O)Cc1cc(Cl)c2c(c1)OCO2)N1CCCCCC1 | -3.371% |
| Cc1cc2c(=O)n(CC(=O)N3CCn4cccc4C3C(C)C)cnc2s1 (stereo not drawn) | 56.81% |
| Fc1ccccc1-c1nccnc1C1CCCNC1 (stereo not drawn) | 6.685% |
| CCCn1c(C)c(CC(=O)N[C@H](C)C(=O)OC)c2c1CC(C)(C)CC2=O | 46.36% |
| O=C(O)C(F)(F)F.c1ccc(CN2CCc3ncnc(-c4ccsc4)c3CC2)nc1 | 15.9% |
| CNC(=O)c1cn2cc(-c3ccccc3Cl)n(CC3CC3)c(=O)c2n1 | 16.32% |
| COCCN1C[C@@H]2[C@@H](OC)CCN(S(=O)(=O)c3cccnc3)[C@@H]2C1.O=C(O)C(F)(F)F.O=C(O)C(F)(F)F | 21.64% |
| O=C(Nc1cccc(OCc2cccc(F)c2)c1)C1COCCO1 (stereo not drawn) | 108% |
| Cc1cc(C)n(C2CN(Cc3ccccn3)C2)n1 | -9.481% |
| CC(C)N(C)S(=O)(=O)N(Cc1cccs1)Cc1cccs1 | 53.57% |
| NC(=O)CN1CCC(c2csc(Nc3cnccn3)n2)CC1 | 53.63% |
| Cc1ccc(-c2nc(CN3C[C@@H](C)NC[C@@H]3C)c(C)o2)s1 | 12.13% |
| Cc1ccccc1CN1CCCC1c1cccc(Nc2nccs2)n1 (stereo not drawn) | 44.82% |
| CCCS(=O)(=O)N1CCN(Cc2ccco2)CC1.O=C(O)C(=O)O | -8.655% |
| CN(C)S(=O)(=O)NC1CC(=O)N(c2ccccc2Cl)C1 (stereo not drawn) | 14.57% |
| Fc1cccc(-c2cccc(N3CCC(NC4CCCOC4)CC3)c2)c1 (stereo not drawn) | 23.21% |
| O=C(NCc1ccco1)[C@@H]1CCO[C@@H]2CCN(c3ncccn3)C[C@@H]21.O=C(O)C(F)(F)F | -22.51% |

| SMILES | Percent Effect |
| --- | --- |
| CN(C)C(=O)c1cncnc1-c1ccc(CNC(=O)C2CC2)cc1 | 37.26% |
| CCCc1cc(=O)[nH]c(SCc2ccccn2)n1 | -4.123% |
| CCC(CO)(CO)NC(=O)C1CCC(=O)N(CCc2ccccc2)C1 (stereo not drawn) | 9.017% |
| CC(=O)Nc1nc(C(=O)NC(C)c2ccc(C#N)cc2)cs1 (stereo not drawn) | 12.08% |
| CC(Cn1cccn1)NCc1csc(-c2ccccc2)n1 (stereo not drawn) | 63.3% |
| CC(C)c1cc(CN2CCC(N)CC2)no1 | -17.69% |
| Cc1cc(NC(=O)NCC(C)N2CCc3ccccc32)no1 (stereo not drawn) | 26.44% |
| COc1cccc(/C=C/CCN2CCN(S(C)(=O)=O)CC2)c1 | 79.58% |
| Cc1nnc(SCC(=O)c2cc3c(cc2Cl)NC(=O)C3)s1 | 21.14% |
| O=C(O)c1ccccc1-c1ccc(CN2CC(c3ccncn3)C2)o1 | 60.18% |
| CC(C)C(=O)N1CCC(c2nc3ccccn3c2NC(C)(C)C)CC1 | 44.44% |
| CC(Nc1nc(-c2ccncc2)nc2c1CCNC2)c1ccccc1 (stereo not drawn) | 16.91% |
| Cc1cc(NS(=O)(=O)c2ccc(Cl)s2)ccc1-n1cccc1C(=O)O | 25.94% |
| O=C1NCc2ccc(NC(=O)C3CCCN3c3nccs3)cc21 (stereo not drawn) | 10.34% |
| Cc1c(Br)c(C(F)F)nn1C(C)C(=O)O (stereo not drawn) | 18.88% |
| CN(C1CCCCC1)S(=O)(=O)N1CCN(Cc2ccon2)CC1 | 27.01% |
| COC(=O)C(NC(=O)c1ccc(N(C)C)nc1)c1ccccc1 (stereo not drawn) | 107.9% |
| O=C(Nc1ccnc(OC2CCOC2)c1)c1ccccc1Cl (stereo not drawn) | 61.48% |
| Cn1ccnc1-c1ccc(NC[C@H]2CCc3ccccc3O2)nn1 | 35.04% |
| CNS(=O)(=O)c1cc(C(=O)NC2CCOc3ccccc32)cc(C)c1C (stereo not drawn) | -0.5765% |
| Cc1nn(C)cc1CN1CCN(CC2(c3ccccc3)CC2)CC1 | 18.35% |
| Cc1c(C(=O)N2CCC(C(=O)c3nc4ccccc4s3)CC2)cnn1C | 60.09% |
| CC(=O)c1ccc(-n2c(C)cn(CCC(=O)NC(N)=O)c2=O)cc1 | 30.44% |
| CCn1cc(CNC(=O)C(C)C)cn1 | 7.058% |
| O=C1NC2(CCN(CCc3ccccc3)CC2)CC1c1ccccc1 (stereo not drawn) | 19.15% |
